From the supplement of paper PMC10681739

Tests used:
[1] = biological target: T1, ETS1 (UniProt P14921); assay: ETS1 binding intensity (PBM fluorescence), ETS1 alone (arbitrary fluorescence units); higher = stronger binding; details: ETS1 concentration 1 nM; RUNX1 concentration 0 nM
T1 sequence: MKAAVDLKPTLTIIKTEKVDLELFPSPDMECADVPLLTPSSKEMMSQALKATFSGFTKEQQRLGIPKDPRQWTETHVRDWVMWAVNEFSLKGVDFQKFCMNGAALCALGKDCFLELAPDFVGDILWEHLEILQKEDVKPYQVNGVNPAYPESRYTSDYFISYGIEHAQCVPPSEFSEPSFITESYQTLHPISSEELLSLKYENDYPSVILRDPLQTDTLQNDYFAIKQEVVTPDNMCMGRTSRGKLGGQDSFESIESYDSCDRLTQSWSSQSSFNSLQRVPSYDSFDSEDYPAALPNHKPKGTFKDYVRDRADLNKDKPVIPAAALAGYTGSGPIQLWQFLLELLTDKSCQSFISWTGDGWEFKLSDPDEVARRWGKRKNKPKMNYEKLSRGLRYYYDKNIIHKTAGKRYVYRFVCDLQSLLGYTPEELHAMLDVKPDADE

[2] = biological target: RUNX1 (UniProt Q01196); assay: RUNX1 binding intensity (PBM fluorescence), RUNX1 alone (arbitrary fluorescence units); higher = stronger binding; details: RUNX1 concentration 2 nM; ETS1 concentration 0 nM
Description: (§1)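 Cooperative gcPBM on 36-bp genomic probes with neighbouring ETS1 and RUNX1 sites. Recombinant human RUNX1 (2 nM) was incubated alone or with ETS1 (25 nM) and detected with anti-RUNX1 antibody plus Alexa488 secondary. Values are medians over 4 replicate spots; the RUNX1+ETS1 data were normalised to the RUNX1-only data. The probes sit in constant array flanks that are not printed.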

[3] = biological target: T1, ETS1; assay: ETS1 binding intensity (PBM fluorescence) in presence of RUNX1, normalised to ETS1-only experiment (arbitrary fluorescence units); higher = stronger binding; details: ETS1 concentration 1 nM; RUNX1 concentration 25 nM
[4] = biological target: RUNX1 (UniProt Q01196); assay: RUNX1 binding intensity (PBM fluorescence) in presence of ETS1, normalised to RUNX1-only experiment (arbitrary fluorescence units); higher = stronger binding; details: RUNX1 concentration 2 nM; ETS1 concentration 25 nM
Description: as §1
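Throughout, for RUNX1 binding intensity (PBM fluorescence) in presence of ETS1, normalised to RUNX1-only experiment: Full-length recombinant human ETS1 or RUNX1 bound to double-stranded 36-bp genomic probes on microarrays, detected by protein-specific primary antibody and Alexa488 secondary, spot fluorescence as median of four replicate spots.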
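Throughout, for RUNX1 binding intensity (PBM fluorescence), RUNX1 alone: Full-length recombinant human RUNX1 bound to double-stranded 36-bp genomic probes on a high-density microarray, scored as Alexa488 fluorescence per spot via anti-RUNX1 antibody, median of four replicate spots.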

Sequence of RUNX1 (Q01196 whole entry): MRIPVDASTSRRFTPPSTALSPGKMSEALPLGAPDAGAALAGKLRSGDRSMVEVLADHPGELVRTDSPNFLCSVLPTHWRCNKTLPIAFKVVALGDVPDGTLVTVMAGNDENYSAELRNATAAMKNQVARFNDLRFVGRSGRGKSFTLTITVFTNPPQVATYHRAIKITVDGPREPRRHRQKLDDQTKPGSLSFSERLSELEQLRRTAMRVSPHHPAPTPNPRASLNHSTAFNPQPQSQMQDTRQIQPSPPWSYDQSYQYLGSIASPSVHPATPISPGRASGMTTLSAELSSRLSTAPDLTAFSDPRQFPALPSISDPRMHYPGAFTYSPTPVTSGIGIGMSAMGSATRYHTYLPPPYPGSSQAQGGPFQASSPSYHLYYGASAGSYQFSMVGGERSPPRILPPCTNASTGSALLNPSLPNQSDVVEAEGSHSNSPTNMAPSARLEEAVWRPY

Sequence	ETS1 binding intensity [1]	RUNX1 binding intensity [2]	ETS1 binding intensity [3]	RUNX1 binding intensity [4]
GGCACTTCCGGTCCTGACCTGAAGCGGTAACCGTCA	8390	719	8600	1820
CAGAACGGTCCCCGGAACACTGCGGTTCCCGCCTGG	357	1040	895	889
GCAAACAGCACATCCGGTGTGGTCGACGGGTCCTCC	5820	728	6160	1830
GCGAGAGGGAGGAAGTGACTCACCAACCACAACAAA	1480	970	5020	1220
GCACACCGGAACTCACACCTGAAACCACAGAACCAA	868	2180	4300	5220
CTGCTGACCAAAACAGGATGTGGTCTACACAAAGTG	10300	800	36600	3500
TGACGGCAGGCAGGATGTGGTGAGACAAATCCACTC	4070	904	8840	2660
CAGCTTTCCGGCCTGCAGCACAGGCAATGTGGTTTT	341	1020	554	2150
AACAACTGACCGGACAGAACACAGCCACAAAACACG	606	936	544	928
CAATGGATGGCCACATCCTCACCACAAACTGAGTCA	368	939	647	1360
TCTTCTTCCTCCCCCACCCCAAAAGCCACAGGTGAC	492	1290	441	1410
ACCTTCGCCGGATGCTGTGGCTGAAACCACAGCATT	2480	994	13300	1980
CGAACGCCGGACGTTCTGGGCACGTGACCGCCACCC	643	863	1100	938
AACCCACCGGATGGAAGCTGCCACTCAGCCGCAGGA	1100	836	1700	1030
GCGGGCAGGATCTTCCTGTGGTTTGCCTTGCCCACT	388	904	653	2190
CGGGTGGTGGCAGGATGTGGGTAGGGGGCCAGGCGA	2930	895	6860	2560
AAGAGGAAATAAATACCAGAGTGAACCCACAAACCT	441	892	943	903
TACAATTCGCACCGGAACTTGCGGCCCGGCTTCATT	3630	729	4640	963
CTCTGCCCGCTTCCGCTGGCGGTACCTCAGAGCCGC	919	904	920	4710

Sequence	ETS1 binding intensity [1]	RUNX1 binding intensity [2]	ETS1 binding intensity [3]	RUNX1 binding intensity [4]
AGAGCGAGGAGGACTTCCTGCGGCAGGTCGGCGTGA	635	652	622	1080
GCCTGTCGCAGGAACGGAAGTGGTTACGGCCCTAGT	8480	830	19800	3500
TCTCCCGGAACTGCTCCTTCACCATGATGACCGCTG	590	966	542	1090
GGTGGCAACATCCTGGGGAGGGGAACCCACAGGGGA	364	835	452	1100
GGGGCAGCTTCCGGCAGGAGAGCCCGCATTCCCGGC	903	1460	771	2470
AACAGCACACAGGAAGTTACCGCTGAAGCAAAGGAG	2750	813	4760	1250
GGAGGAAGAGGAGGATGTGGTGAGCCGCTCCCCGCC	923	782	1870	1260
GAAATTTCCGCTTTCTTTCTGCAGCAGGAACCGCGG	2670	849	2590	2550
GGCTGTGCTTCAGGATGTGGTAATGCTTGGGAGGCG	990	780	4180	1360
TGTCCGCACCCCACTTCCGCCCCGCAGAGGGCAACG	2960	890	3480	3130
CTGTTTCCGAGTAAAGTAGGGTGTGTGGGTCACATG	456	872	395	929
GCAGAGTTTACAACAGGATGTGGTTATTGGCGCTGC	8870	777	46800	4380
TGCAAGAGGAAGCTGGGGTTTGTGGTTCATGTTTTG	528	874	1000	1390
GAGGGGTGGGGGAGGAAGGCTGCGGTTTCTGCTGGG	390	8430	2180	11100
TCTTCAGGCGTCTTTCCGGTGGTGGTCGTTTTTGCT	1530	905	1330	1390
TTTCTGAAACCCTCAGGATGTGGGTTTTCACACTGT	1310	800	6900	1100
AGCCCCTACCACTTCCCCCCACAGCAGTTCTGAGAT	720	1410	755	2250
TGCATGCAACAGGAAGTGGGGTGTGGTTTGTTCTGG	11600	760	39100	1890
